Assay outcomes: PubChem BioAssay, National Center for Advancing Translational Sciences (NCATS)
Pf growth 48h: Primary qHTS for delayed death inhibitors of the malarial parasite plastid, 48 hour incubation; P. falciparum luciferase growth in erythrocytes, 48 h; Potency, µM (series often up to 28.7 µM), for the others: at the highest dose activity change, negative = inhibition, hits mostly inhibitors; 5.9% of 310,000 active; AID 504832, 2011; also: % is scaled to controls: 0 for no effect and ±100 for the full control effect
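In quantitative HTS format, infected erythrocytes bearing luciferase-reporter parasites were treated for a single generation at 37 C. Luminescence after adding detection reagent served as the growth measure.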
SARS PLP yeast: qHTS of Yeast-based Assay for SARS-CoV PLP. S. cerevisiae expressing SARS-CoV PLpro, growth rescue. AID 485353, 2010. 0.19% of 330,000 active. Potency, µM (highest dose often 32.9 µM), without a hit: at the top dose activity, positive = growth rescue, actives largely listed as activators; calls by dose curve; also: 0% is about no effect; nearly all actives have a fitted effect of over 55% in size
Pf growth 96h: Primary qHTS for delayed death inhibitors of the malarial parasite plastid, 96 hour incubation. 6.9% of 320,000 active. AID 504834, 2011. Potency, µM (top dose mostly 28.7 µM), for the others: top-dose activity change, negative = inhibition, hits mostly inhibitors. P. falciparum luciferase reporter growth, 96 h; also: % is scaled to controls: 0 for no effect and ±100 for the full control effect
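Compounds incubated with erythrocytes infected by luciferase-expressing P. falciparum (2% hematocrit, 0.05% parasitemia final) for 96 hours, 37 C in 5% CO2. Growth inhibition scored as decreased luciferase luminescence.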
Sm TGR block: qHTS Assay for the Inhibitors of Schistosoma Mansoni Peroxiredoxins. purified TGR, DTNB reduction, TNB absorbance 405 nm. Potency, µM (highest dose often 114 µM), inactives show at the top dose activity change, negative = inhibition, most hits filed as inhibitors. AID 485364, 2010. 3% of 360,000 active. Schistosoma mansoni thioredoxin glutathione reductase (TGR), Q962Y6; also: % is scaled to controls: 0 for no effect and ±100 for the full control effect; nearly all actives have a fitted effect of over 60% in size
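Kinetic colorimetric format: TGR-catalysed, NADPH-driven DTNB reduction monitored via TNB absorbance. Enzyme dispensed at 20 nM; compound exposure 15 min at room temperature before reaction start.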
The depositor's hits bear a star; ? = inconclusive; nt = no result given. Rows were chosen to be rich in hits. Some 12% of all compounds tested hit in one or more screens of this group. Unless noted, calls follow the shape of the dose curve; as a rule, active = well fitted curve in the direction sought with a large enough effect; inconclusive = small, poorly fitted or top-dose-only effect, or another doubt; inactive = no such curve, though single readings can be large; an effect the other way counts as inactive or inconclusive. Potency is read from the fitted curve at half-maximal effect.

SMILES | Pf growth 48h | SARS PLP yeast | Pf growth 96h | Sm TGR block
CCOc1ccc(CC(=O)NCC(c2cccs2)S(=O)(=O)c2ccc(F)c(C)c2)cc1 (centres undefined) | nt | nt | nt | -20.4%
COc1ccc(S(=O)(=O)N2CCCCCC2)cc1C(=O)N(C)Cc1ccc(C(C)(C)C)cc1 | ? | -0.2% | 13.1µM* | -1.8%
CCCN1C(=O)CC(Sc2ncccc2C(=O)O)C1=O (centres undefined) | 19.1% | -1.9% | 17.7% | -2.3%
CC(C)(C)OC(=O)NCCCCCc1cn([C@@H](CO)C(=O)NCCCCCCCCCCC(=O)N2CCN(C(=O)OC(C)(C)C)CC2)nn1 | 1.17µM* | 2.3% | 2.94µM* | 3.8%
C=CCn1c(=N)n(CC(=O)c2ccc(Br)cc2)c2ccccc21 | ? | ? | 6.6% | -5.5%
COc1ccccc1C(CNC(=O)c1cccc(NS(=O)(=O)c2ccc(C)c(F)c2)c1)N1CCCC1 (centres undefined) | 13.1µM* | 1.6% | 11.7µM* | -3.9%
COC(=O)CCC/C=C1/SCC(NC(=O)c2ccccc2)C1=O (centres undefined) | nt | -8.1% | 9.28µM* | ?
CCN(CC(=O)Nc1cc(Cl)ccc1C)C(=O)C1COc2ccccc2O1 (centres undefined) | ? | -3.0% | -23.4% | 20µM*
Cc1cc(C)nc(N2CCC(C(=O)NCc3cccc(C(F)(F)F)c3)CC2)n1 | 1.9% | 2.8% | 2.08µM* | -0.8%
CN(Cc1nc2ccccc2n1C)S(=O)(=O)c1ccc(F)cc1 | 23.4% | 4.6% | 4.65µM* | -0.4%
O=C1C=C(c2ccoc2)N2CCC[C@H]2C1 | nt | 0.6% | nt | nt
Cc1cc(O)c2c(C)c(CC(=O)N3CCCCC3)c(=O)oc2c1 | nt | nt | nt | 7.6%
Cc1ccc(N(CC(=O)NC2CCCCCC2)S(=O)(=O)c2c(C)nn(C)c2C)cc1 | -0.3% | 2.1% | 11.7µM* | -22.8%
COc1ccc(S(=O)(=O)N(C)C[C@H]2Oc3ccc(NC(=O)c4ccncc4)cc3C(=O)N([C@H](C)CO)C[C@@H]2C)cc1 | nt | 4.1% | nt | nt
CCOc1cc(-c2cc(N)n[nH]2)cc(OCC)c1OCC | 13.1µM* | 14.7% | 104.7% | -2.2%
COc1ccc(OC)c(CN2CCN(c3ccc(S(=O)(=O)N4CCCC4)cn3)CC2)c1 | ? | 5.3% | ? | -1.8%
Cc1ccc(CN2CCCn3nc(C(=O)NCc4cc(C)ccc4C)cc3C2=O)cc1 | nt | nt | nt | -3.9%
CC(=O)c1ccc(OCCCC(=O)N2CCN(S(=O)(=O)c3cccs3)CC2)cc1 | ? | -7.8% | 9.28µM* | -1.8%
CC(C)C1Cc2c(C#N)c(N)sc(=S)c2CO1 (centres undefined) | nt | 2.5% | 79.5% | 10µM*
Cc1ccc(Sc2ncccc2COC(=O)Nc2c(C)cccc2C)cc1 | ? | -21.2% | 7.38µM* | 12.2%
COc1ccc(OC)c(CCNc2ncnc3onc(-c4ccc(F)cc4)c23)c1 | nt | nt | nt | -5.7%
CCOc1cc(N2CCOCC2)c(OCC)cc1NC(=O)c1ccc(C)cc1 | ? | 2.0% | -25.2% | 4.3%
CCn1nc(NC(=O)c2ccco2)c2cc3cc(C)ccc3nc21 | -10.6% | -3.6% | 6.6% | -35.3%
CCOC(=O)C1(CCOc2ccccc2)CCN(CCCn2cccn2)CC1 | ? | 0.4% | ? | -16.2%
CC(=O)NC(c1ccco1)c1cc(Cl)c2cccnc2c1O (centres undefined) | ? | -0.1% | ? | -20.5%
SMILES | Pf growth 48h | SARS PLP yeast | Pf growth 96h | Sm TGR block
COc1cc(N)c(Cc2nccc3cc(OC)c(OC)cc23)cc1OC | ? | -1.2% | 6.57µM* | nt
CC(=O)Nc1ccc(OCc2nnc(-c3ccccc3)o2)cc1 | 28.3% | -10.4% | 3.7µM* | -15.5%
CCC(C)S(=O)(=O)c1oc(-c2ccc(F)cc2)nc1S(=O)(=O)c1ccc(F)cc1 (centres undefined) | nt | nt | nt | 5.62µM*
CCCCCCn1c(-c2ccco2)nc2oc3cc(OC)ccc3c(=O)c2c1=O | 5.22µM* | -13.1% | ? | -30.3%
Cc1ccc(S(=O)(=O)N2CCOCC2)cc1NC(=O)CNc1ccccc1N1CCCC1=O | 9.28µM* | -2.0% | ? | -4.0%
CN(C)c1ccc(S(=O)(=O)NCC(=O)NCCOc2ccccc2F)cc1[N+](=O)[O-] | 5.4% | -2.3% | -16.6% | 2.2%
Cc1onc(-c2ccccc2Cl)c1C(N)=O | 8.7% | -3.1% | -2.5% | 0.0%
Cc1ccc(-n2c(=O)c3c(c4cc(C)ccc4n3C)n(Cc3ccc(F)cc3)c2=O)cc1 | nt | nt | nt | 2.7%
COc1cccc(C(C(=O)NC2CCCCC2)N(C(=O)c2csnn2)C2CC2)c1 (centres undefined) | -3.5% | 0.8% | -27.3% | 3.7%
CCC(NC(=O)C(C)NC)C(=O)N1CCCC1C(=O)NC1CCCc2ccccc21 (centres undefined) | 33.2% | 1.4% | ? | 31.6µM*
COc1ccc(C2CC(=O)c3cc(-c4nc(-c5ccc(C)cc5)cs4)c(=O)[nH]c3C2)cc1 (centres undefined) | nt | nt | nt | -34.9%
CCNc1nc2c(c(=O)[nH]c(=O)n2C)n1CC(C)C | 18.0% | 9.7% | 17.2% | 4.7%
Cc1ccc([N+](=O)[O-])cc1S(=O)(=O)Nc1ccc(OCC(=O)N2CCOCC2)cc1 | -13.8% | -4.5% | ? | 66.1%
CCOc1ccc(NC(=O)CSc2nnnn2C2CC2)cc1S(=O)(=O)N1CCCC1 | ? | -7.1% | 14.7µM* | -10.5%
CCOc1ccc(OCCCC(=O)N2CCN(S(=O)(=O)c3ccc(Cl)cc3)CC2)cc1 | 4.7% | -1.4% | 7.1% | -11.6%
CCCN1CCN(C(=O)CCc2nnc3ccc(N4CCN(c5cccc(OC)c5)CC4)nn23)CC1 | 10.4µM* | -2.6% | 30.5% | -16.4%
CCCCCCSc1ccc(-c2nc3ccc(C)cn3c2NC2CCCCC2)cc1 | 9.28µM* | -10.4% | 13.1µM* | -2.9%
COc1ccc(OC)c(CNc2ncc(-c3ccc(F)cc3)n2C)c1 | ? | 2.6% | 14.7µM* | -4.9%
CCOc1ccc(C(=O)Nc2ccc3nc(SCC(=O)N(C)c4ccccc4)sc3c2)cc1 | nt | nt | nt | 2.3%
N#Cc1c(N2CCCC(O)C2)nc(N)c2c(N)nc3c(c12)CC(=O)N3C12CC3CC(CC(C3)C1)C2 (centres undefined) | ? | -2.8% | 0.208µM* | ?
Nc1ccccc1Oc1ncc(C(F)(F)F)cc1Cl | 5.22µM* | 4.6% | 52.7% | -6.3%
COc1ccc(S(=O)(=O)N2CCCCC2)cc1NC(=O)CCOc1cc(C)ccc1C | ? | -3.7% | 11.7µM* | 2.7%
CN(C(=O)Nc1cn(C)c(=O)c2ccccc12)c1ccccc1 | nt | nt | nt | 7.2%
CCCN1CCN(S(=O)(=O)c2ccc3c(c2)NC(=O)C(C)C(=O)N3)CC1 (centres undefined) | -1.5% | -2.4% | 35.8% | 9.7%
CCc1ccc(NC(=O)Cn2c(=O)n(CCC(=O)NCCc3ccc(OC)c(OC)c3)c(=O)c3ccccc32)cc1 | nt | nt | nt | -1.6%
SMILES | Pf growth 48h | SARS PLP yeast | Pf growth 96h | Sm TGR block
CCOc1ccc(-c2nnn(CC(=O)NCc3ccc(OC)cc3)n2)cc1OCC | -7.6% | 6.3% | -15.8% | -11.0%
CCCS(=O)(=O)c1ncc(Cl)c(C(=O)Nc2c(C(=O)Nc3ccccc3)oc3ccccc23)n1 | nt | nt | nt | -5.4%
O=C(NN=C(Cc1ccccc1)Cc1ccccc1)c1ccc(F)cc1 | -31.7% | -12.5% | 13.1µM* | -3.1%
COC1C=CO[C@@]2(C)Oc3c(C)c(O)c4c(O)c(c(C=NN5CCN(C)CC5)c(O)c4c3C2=O)NC(=O)/C(C)=C\C=CC(C)C(O)[C@@H](C)C(O)C(C)[C@H](OC(C)=O)C1C (some centres undefined) | 0.953µM* | nt | 0.601µM* | nt
Cc1ccc(Sc2nc(C)c([N+](=O)[O-])c(C)c2C#N)cc1 | ? | -1.9% | ? | 4.9%
Cc1ccccc1C(=O)NC(Oc1ccccc1)C(Cl)(Cl)Cl (centres undefined) | -12.2% | 8.8% | 69.8% | -6.6%
